Measurements from PubChem BioAssay (NCATS).
Results filed as inconclusive are left out. Activity calls are given as the source filed them. The call rests on the fitted dose curve; in most records, active means well fitted curve in the direction sought with a large enough effect; inconclusive means small, poorly fitted or top-dose-only effect, or another doubt; inactive means no such curve, though single readings can be large; an effect the other way counts as inactive or inconclusive. Residues, ends and D or L forms follow the SMILES beside them.

What was measured:
[1] = BET inhibitor-based combinations targeting novel dependencies in MECOM-rearranged (r) AML: MV-4-11 cell line (AID 2202233); further: nearly all actives have a fitted effect of over 45% in size
Procedure, shortened: (§1)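 Cells at 500/well were exposed for 48 hr to MIPE v5.0 drugs as 11-point dose curves. Viability was read by CellTiter-Glo luminescence and normalized to DMSO and empty-well controls. Activity was expressed as AUC and per-cell-line Z-AUC.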

[2] = BET inhibitor-based combinations targeting novel dependencies in MECOM-rearranged (r) AML: UCSD-AML1 cell line (AID 2202235); further: nearly all actives have a fitted effect of over 40% in size
Procedure, shortened: as §1

[3] = BET inhibitor-based combinations targeting novel dependencies in MECOM-rearranged (r) AML: AML-194 cell line (AID 2202237; further: nearly all actives have a fitted effect of over 40% in size)
Procedure, shortened: (§2)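 AML cell lines seeded at 500 cells/well, treated with 11-point dose curves for 48 h. Viability by CellTiter-Glo luminescence, normalised to DMSO and empty wells; activity expressed as AUC and per-cell-line Z-transformed AUC.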

[4] = BET inhibitor-based combinations targeting novel dependencies in MECOM-rearranged (r) AML: HNT-34 cell line (AID 2202234); further: nearly all actives have a fitted effect of over 35% in size
Procedure, shortened: as §1

[5] = BET inhibitor-based combinations targeting novel dependencies in MECOM-rearranged (r) AML: AML-191 cell line (AID 2202236; further: nearly all actives have a fitted effect of over 35% in size)
Procedure, shortened: as §2
Potency means the concentration at half of the fitted maximal effect.

| Compound | Potency [1] | Potency [2] | Potency [3] | Potency [4] | Potency [5] |
| --- | --- | --- | --- | --- | --- |
| Cc1ccc(-c2ccc(C)cn2)nc1 | inactive | inactive |  |  |  |
| Clc1cc(Cl)cc(CNc2ncncc2-c2ccc3c(c2)OCO3)c1 | 23.5 µM (active) | inactive | 26.3 µM (active) |  |  |
| O=C(/C=C/c1ccc(Cl)cc1)N1CCC2(CC1)CN(Cc1ccc(Cl)c(Cl)c1)C(=O)O2 | 20.9 µM (active) |  | inactive | 26.3 µM (active) |  |
| N[C@@H](CCC(=O)O)C(=O)N[C@@H](Cc1c[nH]c2ccccc12)C(=O)O (H-Glu-Trp-OH) | inactive | inactive | inactive | inactive |  |
| CC1=C2C[C@H]3[C@@H](CC[C@@H]4C[C@H](NS(C)(=O)=O)CC[C@@]43C)[C@@H]2CC[C@@]2(C1)O[C@@H]1C[C@H](C)CN[C@H]1[C@H]2C | 16.6 µM (active) |  | 23.5 µM (active) | 16.6 µM (active) | 20.9 µM (active) |
| CN[C@@H]1C[C@H]2O[C@@](C)([C@@H]1OC)n1c3ccccc3c3c4c(c5c6ccccc6n2c5c31)C(=O)N[C@H]4O | 0.0215 µM (active) | 0.135 µM (active) | 0.382 µM (active) | 0.428 µM (active) | 0.605 µM (active) |
| C[C@H]1CNC(=O)c2cnn3ccc(nc23)N[C@H](C)c2cc(F)ccc2O1 | 1.32 µM (active) |  |  | 0.833 µM (active) |  |
